Source: PubChem BioAssay
tim10-1 inh: growth inhibitors of tim10-1 mutant yeast, primary screen, luminescence, uHTS. S. cerevisiae tim10-1 ts strain growth, BacTiter-Glo, 24 h. actives 2.2% (n = 330,000). inhibition, % at 20 µM;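 active means inhibition of at least 40%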;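 further: mutant grown at 25 °C; 0% = DMSO wells with yeast and 100% = wells holding no yeast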
tim23-1 inh: growth inhibitors of tim23-1 mutant yeast, primary screen, luminescence, uHTS. S. cerevisiae tim23-1 growth, BacTiter-Glo luminescence, 24 h. AID 463212, 2010. actives 1.3% (n = 330,000). inhibition, % at 20 µM;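 active means growth inhibition of the mutant yeast at or above 50%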;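 further: temperature-sensitive mutant grown at 25 °C; plate controls were DMSO-treated mutant yeast for no effect and medium wells lacking yeast for full effect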
NLRP3 yeast inh: NALP3 inflammasome inhibitors in reconstituted yeast, primary screen, luminescence, uHTS; Yeast reconstituted NLRP3/ASC/caspase-1, beta-gal luminescence, 24 h; inhibition, % at 10 µM; actives 0.39% (n = 330,000);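 active means inhibition of 50% or more; inactive means inhibition below 50%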;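 further: plate controls were induced DMSO wells for no effect and uninduced yeast grown without galactose for full effect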
TIM10 inh: growth inhibitors of isogenic TIM10 control yeast, primary screen, counter-screen for tim10-1 yeast inhibitor project, luminescence, uHTS | S. cerevisiae TIM10 strain growth, BacTiter-Glo luminescence, 24 h | actives 1.4% (n = 330,000) | AID 463195, 2010 | inhibition, % at 10 µM;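 active means inhibition of 40% or more at the single tested concentration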;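 further: wild-type TIM10 isogenic control strain grown at permissive 25 °C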
PfHsp90 yeast 2: growth inhibition of PfHsp90-expressing yeast, primary screen, antimalarial PfHsp90 inhibitor project, S. cerevisiae, BacTiter-Glo luminescence, single point, set 2 | BacTiter-Glo ATP, 48 h; yeast lacking PDR1 and PDR3 efflux regulators | inhibition, % at 9.4 µM | actives 0.32% (n = 310,000);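 active means every replicate shows inhibition above about 80%, whatever the replicate mean, limit read from the data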;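 further: 0% = DMSO neutral controls and 100% = 20 µM radicicol positive controls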
NALP1 inh: NALP1 inflammasome inhibitors in reconstituted yeast, colorimetric, S. cerevisiae, triplicate retest | S. cerevisiae NALP1/ASC/caspase-1 growth, X-gal OD620, 72 h | inhibition, % at 10 µM | actives 0.61% (n = 280,000); in the data active means inhibition mostly above about 24%, no sharp cut-off; inactive means mostly below about 32%
tim10-1 confirm: growth inhibitors of tim10-1 mutant yeast, confirmation, single concentration, luminescence, S. cerevisiae. inhibition, % at 20 µM. actives 56% (n = 7,400). AID 463213, 2010. shares compounds with tim10-1 inh. S. cerevisiae tim10-1 ts strain growth, BacTiter-Glo, 24 h;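 active means inhibition of yeast growth at or above a set limit in either of two repeat tests at 20 µM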;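 further: tim10-1 mutant grown at permissive 25 °C to find synthetic lethal compounds; 0% = DMSO yeast wells and 100% = medium wells without yeast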
tim10 confirm: growth inhibitors of wild-type TIM10 yeast, confirmation, counter-screen for tim10-1 synthetic lethality project, single concentration, luminescence, S. cerevisiae | shares compounds with TIM10 inh | S. cerevisiae tim10 strain growth, BacTiter-Glo luminescence, 24 h | inhibition, % at 10 µM | actives 63% (n = 4,600) | AID 463215, 2010;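 active means inhibition of yeast growth at or above a set limit in either of two replicates at 10 µM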;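 further: this counterscreen used the strain with wild-type TIM10; 0% = yeast with DMSO and 100% = medium wells lacking yeast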
The depositor's hits bear a star; . = no result shown. Hits are enriched below; roughly 4.2% of the tested compounds scored in any of these assays.

SMILES | tim10-1 inh | tim23-1 inh | NLRP3 yeast inh | TIM10 inh | PfHsp90 yeast 2 | NALP1 inh | tim10-1 confirm | tim10 confirm
CCOC(=O)C1CCN(C(=O)c2sc3nc(-c4ccccc4)cn3c2C)CC1 | 66* | 41 | 0 | 57* | 22 | -12 | 60* | 52*
CN(C(=O)c1nn(C)c2c1CSc1ccccc1-2)c1ccc(F)cc1 | 35 | 37 | 9 | 0 | -1 | 8 | . | .
CCOC(=O)c1ccc(N2C(=O)CC(Sc3nnc(C)s3)C2=O)cc1 (centres undefined) | 55* | 38 | 28 | 65* | -31 | 40* | 78* | 60*
S=C(NCc1ccco1)Nc1cc(Cl)c(Cl)cc1Cl | 44* | 43 | 27 | 42* | -12 | 29 | 28 | -21
N#Cc1cccc2c1-c1ccccc1/C2=N/NC(N)=S | 52* | 40 | 21 | 47* | -9 | -2 | 41* | 56*
O=[N+]([O-])CC(c1ccc(F)cc1)c1c[nH]c2ccccc12 (centres undefined) | 51* | 44 | -8 | 43* | -75 | -1 | 66* | 60*
C=CCNc1nnc(SC2CC(=O)N(c3ccc(OCCC)cc3)C2=O)s1 (centres undefined) | 63* | 46 | 19 | 68* | 10 | -28 | 74* | 69*
Cc1cc2c(NC3CCCCC3)ncnc2s1 | 9 | 36 | 24 | 11 | 0 | 20 | . | .
Cc1cc(C)n(S(=O)(=O)/C=C/c2ccccc2)n1 | 50* | 28 | 18 | 44* | -8 | . | 42* | 42*
CC(C)c1cc(C(C)C)c(S(=O)(=O)N2CCNCC2)c(C(C)C)c1 | 22 | 16 | 12 | -4 | 5 | . | . | .
C#CCSc1nnnn1-c1ccc(OCC)cc1 | 11 | 1 | 22 | 0 | 11 | 10 | . | .
CC(C)(C)NC(=O)COc1coc(CN2CCN(C(=O)c3ccco3)CC2)cc1=O | 1 | -10 | 18 | 7 | 6 | . | . | .
CCOc1ccccc1Nc1nnc(SCC(=O)NC2CCS(=O)(=O)C2)s1 (centres undefined) | -4 | 3 | 10 | 5 | 4 | . | . | .
O=C(Nc1nnc(-c2ccccc2)o1)c1cc(Cl)sc1Cl | 21 | 12 | 5 | 22 | -69 | 41 | . | .
C=CCn1c(SCc2c(F)cccc2Cl)nnc1-c1ccco1 | 41* | 46 | 9 | 51* | -3 | 9 | 37* | 23
COc1ccc(C(C)(C)C)cc1NC(=O)COC(=O)c1ccc([N+](=O)[O-])o1 | 53* | -84 | 10 | 40 | 60 | 5 | 3 | 92*
CC(Nc1nc(-c2ccccc2O)nc2ccccc12)c1ccccc1 (centres undefined) | 28 | 44 | 7 | 21 | -6 | -7 | . | .
O=C(Cc1cccs1)Nc1nc2c(s1)CCCC2 | 27 | 27 | 42 | -8 | . | 12 | . | .
Cc1ccc(/C(C#N)=C\c2ccc(N3CCOCC3)o2)cc1 | 36 | 42 | 42 | 14 | -30 | 40 | . | .
Cc1cc(C)c(S(=O)(=O)ON2C(=O)c3ccccc3C2=O)cc1C | 71* | 14 | 26 | 45* | 3 | 7 | 60* | 74*
COc1cc(/C=C(\C#N)c2ccccn2)cc(OC)c1O | 6 | 16 | 36 | 23 | -5 | . | . | .
CC(C)(C)c1cnnn1-c1ccc(NC(=O)c2ccc3c(c2)OCO3)cc1 | 44* | 38 | 5 | 42* | -4 | 28 | 26 | 34*
O=C(/C=C/c1ccc(F)cc1)N1CCN(c2ncccn2)CC1 | -13 | -1 | -22 | -19 | 38 | -11 | . | .
CC(=O)c1ccc(-c2ccccc2OC(F)(F)F)o1 | 8 | -5 | -5 | 7 | 31 | 20 | . | .
COc1cccc(Nc2nc(-c3cccs3)nc3ccccc23)c1 | 53* | 34 | 11 | 48* | -16 | 26 | 36* | 45*
SMILES | tim10-1 inh | tim23-1 inh | NLRP3 yeast inh | TIM10 inh | PfHsp90 yeast 2 | NALP1 inh | tim10-1 confirm | tim10 confirm
C[n+]1c(-c2ccc(C=NNC(=O)c3ccc(C(=O)NN=Cc4ccc(-c5cn6ccccc6[n+]5C)cc4)cc3)cc2)cn2ccccc21 | . | . | . | . | -143 | . | . | .
Cc1ccc(C)c(NC(=S)NCc2ccc3[nH]c4c(c3c2)CCCC4)c1 | 45* | 43 | 23 | 43* | 13 | 24 | 35* | 40*
COc1ccc(C)cc1NC(=O)COC(=O)c1ccc([N+](=O)[O-])o1 | 78* | 45 | -5 | 88* | 2 | -1 | 74* | -36
Cc1ccc(C)c(SCC(=O)NC2CCS(=O)(=O)C2)c1 (centres undefined) | 3 | 2 | 1 | -2 | . | . | . | .
Cc1ccccc1CS(=O)(=O)c1nnc([C@H](Cc2ccccc2)NC(=O)OC(C)(C)C)o1 | 72* | 33 | 24 | 68* | 109* | 13 | 51* | 50*
O=C1c2cccc3c(O)ccc(c23)C(=O)N1Cc1ccccc1 | 9 | 0 | -10 | -12 | -40 | -8 | . | .
COc1ccc(OCC(=O)O/N=C(\N)Cc2ccc(Cl)cc2Cl)cc1 | 64* | 50 | 31 | 50* | -3 | -6 | 63* | 46*
Fc1ccc(CSc2nnc(-c3cccnc3)n2Cc2ccco2)cc1 | 28 | 15 | -7 | 24 | . | 27 | . | .
CCc1nc(SCC(=O)Nc2ccc(N(C)C)cc2)c2ccccc2n1 | 11 | 25 | 2 | 6 | -4 | . | . | .
CC(=O)c1c(C)[nH]c(C(=O)Nc2ccc(F)cc2F)c1C | 18 | 29 | 37 | -6 | 22 | -2 | . | .
CCn1nc(C)cc1-c1nnc(Sc2ncc([N+](=O)[O-])s2)n1C | 66* | 8 | 24 | 50* | -31 | 24 | 72* | 55*
CCCCCC[N+](C)(C)CCSSCC[N+](C)(C)CCCCCC | -7 | -2 | 18 | 4 | 11 | . | . | .
C=CCN1C(=O)N/C(=C/c2ccc(C)o2)C1=O | -13 | -5 | 4 | -13 | 9 | 19 | . | .
O=C(C1CC(=O)N(c2ccccc2)C1)N1CCN(c2ccc(F)cc2)CC1 (centres undefined) | 14 | 6 | 17 | -3 | 9 | -8 | . | .
Cc1scc(-c2n[nH]c(=S)n2C(C)c2ccccc2)c1C (centres undefined) | 42* | 37 | 31 | 43* | -8 | 12 | 29 | 10
Cc1ccc(C(=O)N2c3ccccc3OCC2C)cc1 (centres undefined) | 7 | 39 | 14 | 18 | 4 | 2 | . | .
Cc1ccc(C2=NOC(C)(c3nnc(Cc4ccccc4)o3)C2)cc1 (centres undefined) | -10 | 9 | 17 | -12 | 0 | . | . | .
O=[N+]([O-])c1cccc(NC(=S)NCCc2ccccc2)c1 | 47* | 32 | 3 | 46* | 15 | 9 | 30* | 17
